40 compounds from ChEMBL document CHEMBL3433997, “St. Jude Leishmania screening dataset” (2016) can be followed below.

Molecules are shown by their SMILES.

In this assay the target is Glucose transporter (Leishmania mexicana) (UniProt O61059). As to the kind of experiment: ST_JUDE_LEISH: Cytotoxicity at 2uM final concentration against transgenic Leishmania Mexicana promastigotes LmGT2 that are glucose transport deficient and complemented with the L. Mexicana glucose transporter 2. Activity is measured by DNA content using SYBR green in vitro. The format is functional.
With `Cc1noc(-c2ccc(N3CCC(C(=O)N4CCN(C(C)C)CC4)CC3)cc2)n1`, the inhibition (as a rule, the change of the read-out against control, counted positive when it falls) came out at 2%.
In the case of `C=CCc1cc(SC)ccc1Oc1ccc(N)cc1` it was 1.08%.
In the case of `COc1ccc(N2CCN(CCCC/C=C/c3ccc(NC(=O)c4cc(Cl)cc(Cl)c4)cc3)CC2)c(OC)c1` it was 0.93%; in that of `COc1ccc(Nc2nccc(N3CCC(NC(=O)Nc4cccc(C(C)=O)c4)C3)n2)cc1` (stereo not given), 3.49%.
In the case of `CC1=C(C(=O)Nc2ccccc2)C(c2ccc([N+](=O)[O-])cc2)n2ncc(C(=O)Nc3ccccc3)c2N1` (stereo not given) it was 5.18%; in that of `N#Cc1ccc(NC2(C(=O)N3CCN(c4cccc(Cl)c4)CC3)CC2)c2ccccc12`, 0.86%.
On to `Cc1cc(NC(=O)c2sc3ccccc3c2O)no1`, for which the inhibition was determined as 0.64%.
Turning to `COCCNCc1ccc(-c2ccc3c(Nc4ccc(F)cc4Cl)ccnc3c2)o1`, the inhibition was 5.59%.
In the case of `c1ccc2c(c1)cc(CNCCCN1CCN(CCCNCc3cc4ccccc4c4ccccc34)CC1)c1ccccc12` it was -0.41%; in that of `Cc1cc(-c2cc(-c3ccc(OCCN(C)C)cc3)[nH]c2-c2ccc3c(c2)CCC3=NO)ccn1`, 2.39%.
In the case of `Cc1cc(C(=O)NCc2ccc(-c3c(C)noc3C)cc2)n(-c2ccccc2)n1` it was 3.34%; in that of `COc1ccccc1C1CCN(C2CCC(NC(=O)/C=C/c3cc(F)cc(C(F)(F)F)c3)CC2)CC1` (stereo not given), 1.96%; in that of `O=C(Nc1ccc2oc(-c3ccc(Cl)cc3Cl)nc2c1)c1ccc([N+](=O)[O-])o1`, 11%.
For `N#CN1CC[C@H](CS(=O)(=O)c2cccc(Br)c2)C1` the value was 2.05%; for `O=C(/C=C/c1ccc(Cl)c(Cl)c1)NCCCCCN1CCCN(C(=O)Nc2ccc([N+](=O)[O-])cc2)CC1`, 4.07%; for `CN(C)CCOC(=O)C1(O)CCC2CC1C2(C)C` (stereo not given), 2.45%.
As for `CC(C)(C)c1ccc(CN2CCC(CNC(=O)c3cc(-c4ccccc4Cl)cs3)C2)cc1` (stereo not given), the inhibition came to 1.29%.
For the compound `CCCOc1cccc(C(=O)N[C@@H](Cc2ccccc2)[C@H](O)CNCc2cccc(OC)c2)c1`, the inhibition is -3.25%.
For `CC(=O)N1N=C(c2ccc(Cl)cc2)Sc2c1nc(-c1ccccc1)n2C(C)=O`, the inhibition worked out at 2.48%.
`O=C(c1cc2nc3c(c(C(F)(F)F)n2n1)CCc1ccccc1-3)N1CCN2CCCC2C1` (stereo not given): the inhibition was determined as 2.07%.
For `CCOC(=O)c1nc(-c2ccccc2)[nH]c1NC(=S)NC1CCCCC1` the value was -6.59%.
For `CN1CCN(c2ccnc3ccc(NC(=O)Nc4cccc5ccccc45)cc23)CC1` the value was 1.87%; for `CNC(=O)c1cnc(Nc2ccc(N3CCN(C)CC3)cc2)nc1Nc1cccc(OC(C)C)c1`, -7.72%; for `CC1CN(c2ccc3occ(C(=O)Nc4ccc(-c5ccncc5)c(Cl)c4)c3c2)CC(C)N1C` (stereo not given), 1.93%.
For `CN1CCN(CC(=O)Nc2cccc(-c3cccc(-c4nc5cc(F)ccc5[nH]4)c3)c2)CC1` the value was 3.51%; for `O=C(NC1CCN(CC2(c3ccccc3)CCCC2)CC1)c1n[nH]cc1Cl`, -0.85%.
In the case of `O=C(NCCCCCN1CCCN(C(=O)Nc2ccc(F)c(C(F)(F)F)c2)CC1)C1CC1c1ccc(Cl)c(Cl)c1` (stereo not given), the inhibition was found to be 0.2%.
Consider `COc1ccc(OC)c(CC2c3ccc(Br)c(O)c3CCN2C)c1` (stereo not given), for which the inhibition was determined as 2.33%.
Consider `N=c1n(Cc2ccccc2)c2ccccc2n1CC(O)c1ccc(Cl)c(Cl)c1` (stereo not given), for which the inhibition was 1.3%.
Turning to `Cc1ccc(CN(Cc2ccc(C(=O)N(C)C)cc2)Cc2ccc3c(c2)OCCO3)cc1C`, the inhibition was 0.35%.
Turning to `CCCNC(=O)C1CCN(C(c2ccc(Cl)cc2)c2ccc(Cl)cc2)CC1`, the inhibition was 0.49%.
In the case of `O=C(Nc1cccc(CN2CCN(Cc3ccc(O)cc3)CC2)c1)c1cc2ccccc2s1` it was 8.57%.
On to `COc1cc(CNC[C@@H](O)[C@H](Cc2ccccc2)NC(=O)c2cc(C3CCCC3)cc(N3CCCCS3(=O)=O)c2)cc(OC)c1`, for which the inhibition is 6.05%.
For `O=C(Nc1ccc(C(F)(F)F)cc1)c1cccc(S(=O)(=O)NC2CCN(CC3CCCCC3)CC2)c1` the value was 4.52%; for `Cc1cc(N2CCN(C3CCCCC3)CC2)nc2cccc(O)c12`, 0.33%.
In the case of `CCNCc1ccc(-c2cccc(-c3nc4ccccc4[nH]3)c2)cc1` it was 3.49%.
Consider `Nc1c(Cl)cc(C(O)CNCCCCCCOCCc2ccc(O)cc2)cc1Cl` (stereo not given), for which the inhibition is -2.56%.
Regarding `O=C1CC(C(=O)Nc2cccc(-c3cccc(-c4nc5ccccc5[nH]4)c3)c2)c2ccccc2N1` (stereo not given), the inhibition came to 0.51%.
In the case of `Cc1nc(C)c(C2CCC(c3ccc(Cl)cc3)CC2)c(O)c1Cl` (stereo not given) it was -0.48%.
In the case of `CSc1ccc(CN2CCC(NC(=O)c3ccc(-c4cccc(Cl)c4)s3)CC2)cc1` it was 2.36%.
